Test results as given in ChEMBL document CHEMBL4513216, “Probing the Open Global Health Chemical Diversity Library for Multistage-Active Starting Points for Next-Generation Antimalarials” (ACS Infect Dis, 2020).
Out of some 69,000 compounds screened, about 8,600 (12%) showed an effect of 50% or more. For the sample, strong results were picked, then their nearest neighbours and some compounds at random.

system: Plasmodium berghei; experiment: Screen against P. berghei liver stage (PbLuc), transformed with Luciferase, at 10uM; format: functional, HepG2; conditions: tested at 10 uM

Compound | INHIBITION
CCn1nc(C)c(CN(C)S(=O)(=O)c2cnn(C)c2)c1C | 6.83%
CCCNC(=O)Cn1nc(C(C)C)c2cnn(C(C)(C)C)c2c1=O | -7.35%
COc1ccc2cc(C(=O)NCCc3nc(C)no3)[nH]c2c1 | -1.79%
CCc1ccsc1C(=O)N1CCN(CC(C)O)CC1 (stereo unspecified) | -27.8%
CC(=O)N1CC2(CCN(Cc3ccc(Cl)cc3)CC2)Cc2ccccc21 | 61.5%
CC(=O)NCCNC(=O)c1cnc(-c2ccc(C)cc2C)s1 | -74.9%
CC(C)Oc1ccccc1OCCN1C(=O)CCNC1=O | 50.5%
C[C@@H](NC(=O)c1cccs1)c1onc(-c2cccnc2)c1C(=O)O | -20.8%
Cc1ccc(S(=O)(=O)N2CCC(c3n[nH]cc3C)C2)cc1 (stereo unspecified) | 32.8%
Cc1nc(C2CCCN2C(=O)CN(C)Cc2ccccc2)no1 (stereo unspecified) | 34%
CCn1nc(CC(C)C)cc1C(=O)NCc1c(C)cc(C)nc1OC | 47.3%
C[C@@H](NCc1cccc(Cl)c1)c1onc(-c2ccc(F)cc2)c1C(=O)O | -3.58%
Cn1ccnc1CN1CC[C@H](O)[C@@H](n2ccc(=O)[nH]c2=O)CC1 | 22%
CN1CCN(c2ncccn2)CC1C(N)=O (stereo unspecified) | -7.66%
O=C(c1cscn1)N1CCCC2(CCN2Cc2cccc(F)c2)C1 (stereo unspecified) | 64.7%
CSc1ccc(CN2C[C@@H]3CC[C@@](O)(c4ccc(C)cn4)[C@@H]3C2)cc1 | 75.3%
CCC[C@H]1CN(Cc2ccc(N(C)C)nc2)C[C@@H]1NC(=O)CCOC | 62.2%
CN(Cc1cccc(-n2cccn2)c1)C(=O)c1cccc(N(C)C)c1 | 22.1%
Cn1cc(CN2CCO[C@@H]3CN(Cc4ccoc4)C[C@@H]3C2)cn1 | -18.4%
NS(=O)(=O)N1CCc2ccc(NC(=O)CCc3ccncc3)cc21 | 38.5%
Cn1cc(CCN2CCOC(CNc3cccnn3)C2)cn1 (stereo unspecified) | -33.7%
CCCc1nc(CNC2(c3nccs3)CCCC2)cs1 | -15.4%

Compound | INHIBITION
CC1CN(C)c2ccccc2N(C(=O)c2ccc(=O)n(C)c2)C1 (stereo unspecified) | 31.8%
O=C(NCc1cccc(F)c1F)c1cc(CN2CCCC(O)C2)on1 (stereo unspecified) | 34.1%
Cn1cccc1C(=O)N1CCO[C@@H]2CN(Cc3nccs3)C[C@@H]2C1 | -28.5%
COc1ccc2c(c1)sc(=NC(=O)CSCC(=O)Nc1nccs1)n2C | 51%
O=C(c1ccc(S(=O)(=O)NCc2ccon2)cc1)N1CCNCC1 | 41.3%
Cc1nonc1C1CCCN1Cc1ccc(C(=O)Nc2nccs2)cc1 (stereo unspecified) | 56.6%
Cn1cccc1C(=O)N1CCCC2(CCN(CCN3CCCC3)C2=O)C1 (stereo unspecified) | -14.9%
CC(=O)N(CCc1ccccc1)CC(=O)NC(C)(C)C#N | 59.7%
COCc1nc(C(=O)NS(=O)(=O)c2ccc(C)c(C)c2)cs1 | -1.7%
CC(NC(=O)NCCCN1CCCC1=O)c1nncn1C (stereo unspecified) | -7.31%
COc1ccc(N2CCC(N(C)C(=O)C(C)SC)CC2)cc1 (stereo unspecified) | 60.4%
O=C(c1cnc2[nH]c(=O)[nH]c(=O)c2c1)N1CCCC1C1CCCCC1 (stereo unspecified) | -1.35%
CC(C)C(C)NC(=O)Nc1ccc(CS(=O)(=O)C(C)C)cc1 (stereo unspecified) | -4.68%
Cc1nc2c(c(NCc3ccccc3)n1)CCN(C(=O)C1CCC1)CC2 | 42.3%
CO[C@H]1CCN(S(=O)(=O)c2cn(C)cn2)[C@H]1Cc1ccccc1 | -8.85%
CCN(CC1CCCO1)C(=O)Nc1ccc(OC)c(C)c1 (stereo unspecified) | -79.7%
O=C(c1ccc[nH]1)N1CCN(Cc2ccncc2)c2ncccc2C1 | 23.3%
CC(C)(N)C(=O)N1CCC(c2nccnc2Oc2ccccc2F)CC1 | 63.4%
COCC(=O)N1CC[C@H]2[C@H]1CCN2CC(C)C | 52.6%
CS(=O)(=O)N1CC[C@]2(O)CCN(c3cc(C#N)ccn3)C[C@@H]2C1 | 52.2%
O=C1[C@@H]2CCN(Cc3ccoc3)C[C@@H]2OCCN1c1ccccc1 | 21.6%
Nc1nc2c(c(NC(=O)Nc3ccccc3)n1)CCCC2 | 32.1%

Compound | INHIBITION
CCCN(Cc1ccc(S(=O)(=O)NC)cc1)Cc1ccccc1OC | 38.6%
O=C(COCC(=O)N1CCCCCC1)NCc1cccc(Br)c1 | 14.1%
CCOc1ccccc1CNC(=O)N1CCC(Cc2cnn(C)c2)C1 (stereo unspecified) | -12.45%
CC(=O)N1CCO[C@@H]2CN(C(=O)c3ccc4ncccc4c3)CC[C@@H]2C1 | 49.1%
O=C1NC(C(=O)NCc2cccnc2Oc2ccc(F)cc2F)CO1 (stereo unspecified) | 9.52%
CCCNC(=O)C1(Cc2cc(-c3ccccc3)no2)CCN(C(C)=O)C1 (stereo unspecified) | -3.94%
CCCN1CCCC(O)(c2nc(C)c(COc3ccccc3)s2)CC1 (stereo unspecified) | 27.6%
COCCc1noc(CN2CCCCC2Cn2nc(C)cc2C)n1 (stereo unspecified) | 18.4%
Cc1ccc(C(=O)N2CCC3(CCN(C(=O)c4cccnc4)C3)CC2)o1 | 34.7%
COc1cccc2c3c(c(=O)[nH]c12)CCO3 | 20.9%
CC(=O)N1CCC2(CCN(Cc3ccc(Cl)c(C(F)(F)F)c3)CC2)C1 | 73%
Cc1n[nH]cc1C(=O)N1CCCC1c1cc[nH]n1 (stereo unspecified) | -26.2%
CC(C)c1cc(NCc2csc(N(C)C)n2)nc(N)n1 | 87%
Cc1cc2nc(O)c(O)nc2cc1S(=O)(=O)NC1CC1 | 60.7%
Cc1nc(CCNC(=O)C(N)c2c(C)n[nH]c2C)sc1C (stereo unspecified) | 56%
COc1cc(N2CCO[C@H]3[C@@H](Oc4cccnc4)CC[C@@H]32)ncn1 | 23.5%
COc1coc(CN2CCCC3(CCC(=O)N(C4CC4)C3)C2)cc1=O (stereo unspecified) | 53.6%
Cn1nc(Br)c2c(NCCN)ncnc21 | 15.7%
O=C(N1CCCC1)N1CC[C@H]2[C@H]1CCN2c1ncccn1 | 19.8%
COCC1c2c(cnn2C)CCN1Cc1ccc(C)cc1 (stereo unspecified) | 31.7%
O=C1CCC2(CCCN(C(=O)Cc3cccnc3)C2)N1 (stereo unspecified) | 0.112%
CC(C(=O)NC1CC1)n1nc(-c2cccs2)cc(N)c1=O (stereo unspecified) | 23.9%

Compound | INHIBITION
O=C(CCC1CCCO1)NCCc1ccccn1 (stereo unspecified) | 18.3%
Cc1ncc2c(n1)CN(CC(=O)Nc1nccs1)CC2 | 1.78%
CN(C)C(=O)Cn1cnc2c(Br)cccc2c1=O | -14.1%
Cc1cc(C)nc(N2C[C@H]3OC(=O)N(CCc4cccc(Cl)c4)[C@H]3C2)n1 | -17.8%
c1ccc(O[C@H]2COCCN(Cc3c[nH]c4ccccc34)C2)cc1 | -41.9%
Cc1nc(C)c(CN2CCOC[C@H](Oc3ccccc3)C2)s1 | 71.4%
Fc1ccc(CN2CCOCC3(CCN(Cc4nccs4)C3)C2)cc1 (stereo unspecified) | 7.24%
c1cn2c(n1)CN(C1CCOCC1)CC(CN1CCCC1)C2 (stereo unspecified) | 29%
COCCCN(Cc1ccccn1)S(=O)(=O)N(C)C | 32.8%
Cc1cnc(CN2C[C@H]3CC(Oc4ccccc4)C[C@H]3C2)cn1 (stereo partly specified) | 30.4%
Cc1nccn1C1CCCN(C(=O)c2cc(Cl)c3c(c2)OCO3)C1 (stereo unspecified) | -15.5%
CN1CCN(C(=O)Cn2nc(C(F)(F)F)c(Br)c2C2CC2)CC1 | 16.5%
CCNc1nc2cn(-c3cccc(OC)c3)c(=O)c-2c[nH]1 | -76.4%
Cn1ccnc1CN1CCC2(COCCN(Cc3ccsc3)C2)C1 (stereo unspecified) | 25.1%
CN1CC2(CCN(C(=O)C3CCC3)CC2)COc2ccccc2S1(=O)=O | 20.4%
CN1C(=O)CC(c2cnn(C)c2)C12CCN(C(=O)c1ccco1)CC2 (stereo unspecified) | 10.1%
O=C(c1cscn1)N1CCC2(CCN(Cc3nccs3)CC2)C1 | 14.8%
COc1cc(C)c(S(=O)(=O)NCc2cccnc2N(C)C)c(C)c1 | 61.7%
Cc1ncc(CN2CCC3(CC2)CC(=O)N(C)C3)cn1 | 55.9%
CN(C)S(=O)(=O)NC1CC(=O)N(c2ccccc2Cl)C1 (stereo unspecified) | 25.8%
O=C(COC1CCCC1)N1C[C@@H]2COC[C@]2(COc2cccnc2)C1 | 40.3%
COc1ccccc1C1(CNc2cn[nH]c(=O)c2Cl)CC1 | -22.2%

Compound | INHIBITION
O=C(NCc1cncc2c1CCN(Cc1cccs1)C2)C1CC1 | 9.67%
Cc1ccc(CN2CCC3(CC2)C(=O)N(C)c2ccccc23)s1 | 31.8%
COc1c(CNC2CCCOc3ccc(F)cc32)c(C(C)C)nn1C (stereo unspecified) | 0.914%
Cc1cccnc1N1CCN(Cc2cc(O)c3cccc(F)c3n2)CC1 | 18.6%
CCc1cnc(N2CC[C@@H]3CN(CCC(C)C)S(=O)(=O)[C@@H]3CC2)nc1 | -23.7%
O=C(NCC1(O)COCCN(Cc2cccc(O)c2)C1)c1cnccn1 (stereo unspecified) | -25.3%
O=C1OCCN1CCSc1nnnn1C1CCOCC1 | 54.5%
Cc1nc(C2CCCN2C(=O)CC2CCCC2)ncc1C(N)=O (stereo unspecified) | 17.1%
COCCN1CCC(CNC(=O)C2(c3cc(C)cc(C)c3)CCC2)C1 (stereo unspecified) | 40.9%
N#Cc1cc(F)c(NCCc2ccc(S(N)(=O)=O)cc2)c(F)c1 | 37.8%
COc1cc(NC(=O)N(C)CC2CC2)ncn1 | 1.84%
O=C1[C@@H]2CCN(Cc3ccoc3)C[C@@H]2OCCN1Cc1cccnc1 | 12.5%
CCOCCN1CCN(CC2(O)CCCCC2)CC1 | 10.6%
CCN(C)CC1CCN(c2ncc(Br)cn2)C1 (stereo unspecified) | 26%
O=C(Cc1nc(-c2ccncc2)n[nH]1)N1CCOCC1 | 78.8%
Cc1ccc(NC2CCN(C(=O)CCc3nccs3)CC2)nn1 | -48.4%
Cc1cc(CN2CC[C@H]3C[C@H](c4nc(C5CC5)cs4)O[C@@H]3C2)no1 | 74.7%
Cc1ccc(N2CCCC(NCc3cccs3)C2)nn1 (stereo unspecified) | -19.4%
